From ChEMBL document CHEMBL4296182, “CO-ADD screening of NIH NCI Diversity Set V”
For part of these data: Potency and affinity values are given separately.

Legend:
Staphylococcus aureus = test: Antibacterial activity against Staphylococcus aureus MRSA ATCC 43300 (CO-ADD:GP_020); MIC in CAMBH media using NBS plates, by Resazurin F(560/590); format: functional; details: Concentration 20 uM, ASSAY_TEST Inhibition of Bacterial Growth, detection method Resazurin, Fluorescence (ex560/em590), MEDIA CAMHB, plate type 384well, CORNING #3640, time 18 hr
Acinetobacter baumannii = test: Antibacterial activity against Acinetobacter baumannii ATCC 19606 (CO-ADD:GN_034); MIC in CAMBH media using NBS plates, by Resazurin F(560/590); format: functional; details: Concentration 20 uM, ASSAY_TEST Inhibition of Bacterial Growth, detection method Resazurin, Fluorescence (ex560/em590), MEDIA CAMHB, plate type 384well, CORNING #3640, time 18 hr
Escherichia coli = test: Antibacterial activity against Escherichia coli ATCC 25922 (CO-ADD:GN_001); MIC in CAMBH media using NBS plates, by Resazurin F(560/590); format: functional; details: Concentration 20 uM, ASSAY_TEST Inhibition of Bacterial Growth, detection method Resazurin, Fluorescence (ex560/em590), MEDIA CAMHB, plate type 384well, CORNING #3640, time 18 hr
Klebsiella pneumoniae = details: Concentration 20 uM; ASSAY_TEST Inhibition of Bacterial Growth; detection method Absorption (OD600); MEDIA CAMHB; plate type 384well; NBS; CORNING #3640; time 18 hr
Candida albicans = details: 20 µM
Cryptococcus neoformans = details: Concentration 20 uM; ASSAY_TEST Inhibition of Fungal Growth; detection method Resazurin; Absorption (OD600-OD570); plate type 384well; NBS; CORNING #3640

## c1ccc(NN(Cc2ccncc2)c2ccccc2)cc1
Staphylococcus aureus
  Inhibition: -5.2%
Acinetobacter baumannii
  Inhibition: -18.1%
Escherichia coli
  Inhibition: 6%
Klebsiella pneumoniae
  Inhibition: 7.57%
Candida albicans
  Inhibition: 0.97%
Cryptococcus neoformans
  Inhibition: -6.08%

## CCc1nc(N)nc(N)c1-c1ccc(N(C)Cc2ccccc2)c([N+](=O)[O-])c1
Staphylococcus aureus
  Inhibition: -14.23%
Acinetobacter baumannii
  Inhibition: -5.52%
Escherichia coli
  Inhibition: 6.75%
Klebsiella pneumoniae
  Inhibition: 5.93%
Candida albicans
  Inhibition: 0.08%
Cryptococcus neoformans
  Inhibition: -8.19%

## C=C(C)c1nc(Oc2ccccc2)nc(Oc2ccccc2)n1
Staphylococcus aureus
  Inhibition: 19.07%
Acinetobacter baumannii
  Inhibition: 6.26%
Escherichia coli
  Inhibition: 6.34%
Klebsiella pneumoniae
  Inhibition: 11.06%
Candida albicans
  Inhibition: 0.6%
Cryptococcus neoformans
  Inhibition: -9.97%

## CCOC(=O)CSc1nc2nc(Cl)c(Cl)[nH]c-2n1
Staphylococcus aureus
  Inhibition: 22.58%
Acinetobacter baumannii
  Inhibition: 6.84%
Escherichia coli
  Inhibition: -0.86%
Klebsiella pneumoniae
  Inhibition: 8.77%
Candida albicans
  Inhibition: 0.89%
Cryptococcus neoformans
  Inhibition: 3.6%

## NC(=O)c1nnsc1-c1ccc(-c2snnc2C(N)=O)cc1
Staphylococcus aureus
  Inhibition: 15.72%
Acinetobacter baumannii
  Inhibition: 9.25%
Escherichia coli
  Inhibition: 9.34%
Klebsiella pneumoniae
  Inhibition: 2.92%
Candida albicans
  Inhibition: -1.56%
Cryptococcus neoformans
  Inhibition: -13.62%

## O=C(O)C(Cc1ccccc1N(CCO)CCO)N1C(=O)c2ccccc2C1=O (stereo unspecified)
Staphylococcus aureus
  Inhibition: 11.82%
Acinetobacter baumannii
  Inhibition: 6.12%
Escherichia coli
  Inhibition: 3.59%
Klebsiella pneumoniae
  Inhibition: 11.57%
Candida albicans
  Inhibition: 0.11%
Cryptococcus neoformans
  Inhibition: -6.78%

## CC(=O)NCC(=O)O.CN(C)CCC1c2ccc(Cl)cc2CCc2cccnc21 (stereo unspecified) [CLOSIRAMINE ACETURATE]
Staphylococcus aureus
  Inhibition: 15.26%
Acinetobacter baumannii
  Inhibition: -11.76%
Escherichia coli
  Inhibition: 19.15%
Klebsiella pneumoniae
  Inhibition: 8.33%
Candida albicans
  Inhibition: -2.05%
Cryptococcus neoformans
  Inhibition: -9.31%

## O=C(Nc1ccc(Cl)c([N+](=O)[O-])c1)Nc1nc2ccccc2s1
Staphylococcus aureus
  Inhibition: 44.46%
Acinetobacter baumannii
  Inhibition: 0.46%
Escherichia coli
  Inhibition: 3.52%
Klebsiella pneumoniae
  Inhibition: 21.95%
Candida albicans
  Inhibition: 9.03%
Cryptococcus neoformans
  Inhibition: 11.69%

## CC(O)c1nc2c(c(=O)n(C)c(=O)n2C)n1C (stereo unspecified)
Staphylococcus aureus
  Inhibition: -5.57%
Acinetobacter baumannii
  Inhibition: -6.98%
Escherichia coli
  Inhibition: 6.75%
Klebsiella pneumoniae
  Inhibition: 7.56%
Candida albicans
  Inhibition: -1.01%
Cryptococcus neoformans
  Inhibition: -6.24%

## Cc1cc(=O)c2c(o1)C(=O)c1occc1C2=O
Staphylococcus aureus
  Inhibition: -16.99%
Acinetobacter baumannii
  Inhibition: -9.35%
Escherichia coli
  Inhibition: -16.26%
Klebsiella pneumoniae
  Inhibition: 2.36%
Candida albicans
  Inhibition: 7.04%
Cryptococcus neoformans
  Inhibition: 24.84%

## COc1cc(-c2ccc(Nc3ccccc3C(=O)O)c(OC)c2)ccc1Nc1ccccc1C(=O)O
Staphylococcus aureus
  Inhibition: 0.05%
Acinetobacter baumannii
  Inhibition: 8.67%
Escherichia coli
  Inhibition: 4.59%
Klebsiella pneumoniae
  Inhibition: -0.01%
Candida albicans
  Inhibition: -0.13%
Cryptococcus neoformans
  Inhibition: -0.24%

## Cc1ccc(C)c(-n2c(-c3ccc(Br)cc3)cs/c2=N\C(=O)c2ccccc2F)c1
Staphylococcus aureus
  Inhibition: 15.56%
Acinetobacter baumannii
  Inhibition: -6.11%
Escherichia coli
  Inhibition: 6.4%
Klebsiella pneumoniae
  Inhibition: 8.65%
Candida albicans
  Inhibition: 4.24%
Cryptococcus neoformans
  Inhibition: -4.37%

## CCCCNCC1CCCO1 (stereo unspecified)
Staphylococcus aureus
  Inhibition: 9.4%
Acinetobacter baumannii
  Inhibition: -3.42%
Escherichia coli
  Inhibition: 8.45%
Klebsiella pneumoniae
  Inhibition: 9.23%
Candida albicans
  Inhibition: -0.1%
Cryptococcus neoformans
  Inhibition: -3.66%

## CN1N=C/C(=C/NC(N)=O)C1=O
Staphylococcus aureus
  Inhibition: -2.54%
Acinetobacter baumannii
  Inhibition: -2.43%
Escherichia coli
  Inhibition: 9.08%
Klebsiella pneumoniae
  Inhibition: 2.78%
Candida albicans
  Inhibition: 0.49%
Cryptococcus neoformans
  Inhibition: -3.93%

## CC(=O)c1cc(O)c2ccccc2c1O
Staphylococcus aureus
  Inhibition: 4.01%
Acinetobacter baumannii
  Inhibition: -14.11%
Escherichia coli
  Inhibition: 0.42%
Klebsiella pneumoniae
  Inhibition: 7.57%
Candida albicans
  Inhibition: 24.1%
Cryptococcus neoformans
  Inhibition: 6.09%

## CC1(C)c2ccccc2-c2nc3ccccc3cc2C1O (stereo unspecified)
Staphylococcus aureus
  Inhibition: 15.31%
Acinetobacter baumannii
  Inhibition: 7.67%
Escherichia coli
  Inhibition: -1.43%
Klebsiella pneumoniae
  Inhibition: 14.38%
Candida albicans
  Inhibition: 9.47%
Cryptococcus neoformans
  Inhibition: -10.94%

## CCCCOc1ccc(OC(=O)Nc2cc(Cl)ccc2OC)cc1
Staphylococcus aureus
  Inhibition: 13.88%
Acinetobacter baumannii
  Inhibition: 6.78%
Escherichia coli
  Inhibition: 2.93%
Klebsiella pneumoniae
  Inhibition: 11.91%
Candida albicans
  Inhibition: 0.59%
Cryptococcus neoformans
  Inhibition: -2.51%

## O=C(O)/C=C\C(=O)Nc1nccs1
Staphylococcus aureus
  Inhibition: 6.29%
Acinetobacter baumannii
  Inhibition: -13.11%
Escherichia coli
  Inhibition: 4.99%
Klebsiella pneumoniae
  Inhibition: 25.17%
Candida albicans
  Inhibition: 0.91%
Cryptococcus neoformans
  Inhibition: -1.21%

## O=C(Nc1ccc(F)cc1)OCCOc1ccc(Br)cc1
Staphylococcus aureus
  Inhibition: 6.52%
Acinetobacter baumannii
  Inhibition: 0.97%
Escherichia coli
  Inhibition: -0.96%
Klebsiella pneumoniae
  Inhibition: 0.6%
Candida albicans
  Inhibition: 2.88%
Cryptococcus neoformans
  Inhibition: 3.63%

## C=CCNc1ncnc2sc(SC)nc12
Staphylococcus aureus
  Inhibition: -6.85%
Acinetobacter baumannii
  Inhibition: 14.45%
Escherichia coli
  Inhibition: 5.94%
Klebsiella pneumoniae
  Inhibition: 7.44%
Candida albicans
  Inhibition: 10.1%
Cryptococcus neoformans
  Inhibition: -10.12%

## Cn1c(=O)c2c(nc(N3CCCCC3)n2C)n(C)c1=O
Staphylococcus aureus
  Inhibition: 9.93%
Acinetobacter baumannii
  Inhibition: 4.85%
Escherichia coli
  Inhibition: 2.17%
Klebsiella pneumoniae
  Inhibition: 8.3%
Candida albicans
  Inhibition: 4.05%
Cryptococcus neoformans
  Inhibition: -7.82%
